Out of some 48,000 compounds screened, about 13,000 (27%) showed an effect of 50% or more. The list shows a part of the results.
The compounds below were run on Wolbachia pipientis (assay: Anti-Wolbachia Cell-Based Screen). Conditions: 5 µM.
Format: functional
Parameters: scale not given: in the data most compounds retested in dose-response had high values

Compound	Percent Effect [%]
O=C(c1ccoc1)N1CCCC1C1CCN(Cc2ccccc2)CC1 (centres undefined)	-51.53
CCN1CCC(CNCc2cc(C)ccc2OC)C1 (centres undefined)	23.09
O=S(=O)(C1CC1)N1CCc2c(CN3CCOCC3)cncc2C1	82.99
CCC[C@H]1CN(c2nc(CO)cs2)C[C@@H]1NC(=O)C1CCC1	94.3
Cl.O=C(NC1CCCC1)c1cc(C2CCCNC2)n[nH]1 (centres undefined)	150.1
Cc1cc2nc(C(C)C)cc(NCCNc3ncccc3C)n2n1	112.1
N#Cc1cc(F)c(NCc2ccc(F)cc2)c(F)c1	53.8
CC(C)O[C@@H]1CC[C@H]2[C@H]1OCCN2C(=O)c1nn(C)c2ccccc12	112.4
CCc1ccc(CN(C)c2ccc(-c3nc(COC)no3)cn2)nc1	-21.07
O=S(=O)(NCC1(O)CCOc2ccccc21)c1ccc(Br)s1 (centres undefined)	-8.06
Cc1cnc(N2CCOC3(CCCN(C(=O)C(C)C)C3)C2)nc1 (centres undefined)	-6.845
CN(Cc1ccc(C2CC(=O)Nc3cc4[nH]ncc4cc32)o1)S(C)(=O)=O (centres undefined)	6.583
O=C(NCCCN1CCN(c2ncccn2)CC1)Nc1ccccn1	10.78
CN1CCN(C)C2(CCN(Cc3ccsc3)CC2)C1=O.O=C(O)C(F)(F)F	105.2
Cc1cc(CN(C)C(=O)C2CCS(=O)(=O)C2)no1 (centres undefined)	3.983
CCCc1nc(CN(C)CC2CCN(CCO)CC2)no1	-5.007
Cc1noc(CNc2ccccc2CC(=O)N(C)C)n1	-7.553
CC(=O)c1cc(CC(=O)N2CCN(S(=O)(=O)c3ccccc3)CC2)cs1	-20.85
COc1ccc(CN2CCc3nnc(COCCN(C)C)n3CC2)cc1.O=C(O)C(F)(F)F.O=C(O)C(F)(F)F	131
COc1c(NC(=O)N(C)CCOc2ccccc2)c(C)nn1C	-49.81
Cc1ccc(NS(=O)(=O)c2ccc(C#N)cc2)c(CN(C)C)c1	3.683
Cc1ccc2c(n1)N(CCN(C)C)CCN(C(=O)c1ccco1)C2	15.51
CC(=O)N1CCN(c2cc(-c3ccccc3)nc3c(C)c(C)nn23)CC1	-0.0371
Cc1nc(CC(=O)NCCNc2nccc(C(F)(F)F)n2)cs1	-6.146
COc1ccc(CC(=O)N2CC[C@@H]3[C@H](CC2)N(C)CCS3(=O)=O)cc1.O=C(O)C(F)(F)F	16.94

Compound	Percent Effect [%]
C/C=C(\C)CN1C[C@H](NC(=O)c2cc[nH]c2C)[C@@H](C2CC2)C1	-10.95
NC(=O)CN1CC2(CCC1=O)CCN(Cc1ccc(Cl)c(F)c1)CC2	13.87
COC(=O)C(NC(=O)CC(C)C)c1cc(F)ccc1F (centres undefined)	110.3
CN1CCN(Cc2cn3c(n2)CN(C(=O)c2ccco2)CC3)CC1	-12.05
CCCn1nccc1S(=O)(=O)N1CCC2(CCCN(C(C)C)C2=O)C1 (centres undefined)	7.399
O=C(CCCNC(=O)C1CCCO1)Nc1ccc(Cl)cc1 (centres undefined)	123.9
CC[C@H](C)[C@H](N)C(=O)Nc1nc(-c2cnc(N(C)C)nc2)cs1	89.2
CCOCC1c2c(cnn2C)CCN1C(=O)c1cc(C)on1.O=C(O)C(F)(F)F (centres undefined)	118
Cc1cccc(CN2CC3(CCN(C(=O)C4CC4)CC3)OCC2=O)n1	113.2
CCc1nnc(CN(C)Cc2cccc(C(=O)Nc3nccs3)c2)o1	-6.732
CC(C)C(NC(=O)NCc1cccnc1N(C)C)c1cccs1 (centres undefined)	97.46
O=C(CCc1ccccn1)NCC(O)c1ccc(Cl)cc1Cl (centres undefined)	-3.695
CS(=O)(=O)c1ccc2c(c1)N(C(=O)Cc1ccc(F)cc1)CCC2	9.452
CCC(C)NC(=O)Cn1ccc2sc(C)cc2c1=O (centres undefined)	106.2
NC(=O)CN1CC2(CCC1=O)CCN(Cc1cc(F)cc(F)c1)CC2	6.606
O=C(c1cnccn1)N1C[C@@H]2CC[C@H](C1)N(C(=O)CCc1ccsc1)C2	0.0629
COCC(C)N1CCc2onc(-c3ccc(C(F)(F)F)cc3)c2C1 (centres undefined)	-24.24
O=C1CC(NCc2ccc(OC(F)F)cc2)CN1Cc1cccc(F)c1 (centres undefined)	2.286
CCOCc1cnc2n1CCN(Cc1scnc1C)C2C.O=C(O)C(F)(F)F (centres undefined)	-10.4
OC(CNCCn1cccn1)COc1cccc(C(F)(F)F)c1 (centres undefined)	6.446
Cc1noc2ncc(S(=O)(=O)Nc3cc(CC(C)(C)C)[nH]n3)cc12	-3.68
Cc1ncsc1CN(C)C(=O)C(CC(C)C)N1CCCCC1=O (centres undefined)	12.62
CN(C)C(=O)CN1CCC2(CC1)COC2	-28.68
CCSc1cc(C(=O)NC(C)c2cccc(N3CCOC3=O)c2)ccn1 (centres undefined)	-4.217
COc1ccccc1CNC(=O)Cn1ncc2c1c(C)nn2C	14.16

Compound	Percent Effect [%]
CN(C)C(=O)Cn1c2c(ccc1=O)CC(NCc1ccoc1)CC2.O=C(O)C(F)(F)F (centres undefined)	-9.512
O=C(NCCn1ccnc1)c1cc(F)cc(Br)c1	6.627
CC(c1ccccc1Cl)N1CCN(C(=O)c2ccc(=O)[nH]c2)CC1 (centres undefined)	-13
OCC(O)CSCc1cn(-c2ccc(Cl)cc2)nn1 (centres undefined)	-1.714
O=C1CC(c2cccnc2)c2c(c(C(=O)O)cn2-c2ccccc2)N1 (centres undefined)	6.777
Cc1ccc(C)c(OCC(O)Cn2ncc3cnn(C)c(=O)c32)c1 (centres undefined)	-5.252
Cc1ccccc1CN1CCN(C(=O)CCn2ccccc2=O)CC1	-43.85
O=C(c1ccccn1)N1CCc2c(nc(N3CCCC3)[nH]c2=O)C1	-8.561
CNC(=O)c1noc(Cn2ncc3ccccc3c2=O)n1	-3.773
CN1C(=O)CC(C(=O)O)C12CCN(Cc1ccc(Cl)c(Cl)c1)CC2 (centres undefined)	-9.214
CC(C)(O)c1cc(CC2(NCC3CCCCC3)COC2)no1	-2.979
Cc1nc(C)n(CC2CN(CCC(=O)N3CCCCC3)CCO2)n1 (centres undefined)	110.4
CCC1(CO)CCCN(Cc2nccn2Cc2ccccc2)C1 (centres undefined)	7.742
Cc1nnc(C(C)NCC2(c3ccc(Cl)cc3)CCCC2)o1 (centres undefined)	5.084
CS(=O)(=O)NCCCN1CCCCC1c1cc2ccccc2[nH]1 (centres undefined)	5.136
O=S(=O)(c1cccnc1)N1C[C@@H]2CC[C@H](C1)N(Cc1ccccc1)C2	-31.29
CC(C)Oc1cccc(CC(=O)NC2CCN(CC(N)=O)CC2)c1	-2.756
CN(Cc1ccco1)C(=O)CN1CCN(C)c2ccccc2C1	-2.251
CCOc1ncccc1C(=O)Nc1c(C)cnn1CC1CC1	12.64
Cc1csc2c(C3CCN(CCOc4ccccc4F)CC3)nc(C)n12	93.69
CC(C)C(C)N(C)Cc1nnc(-c2ccco2)o1 (centres undefined)	-1.497
CC(=O)N1CCN([C@@H]2CN(C(=O)c3ccccc3)C[C@H]2O)CC1	163.7
CC(C)c1nn(C)c(N(C)C)c1CNC(C)c1ccccc1F (centres undefined)	86.76
COCCN1C(=O)CC[C@]12CC[C@@H](NCc1cccnc1OC)CC2.O=C(O)C(F)(F)F.O=C(O)C(F)(F)F	-1.329
Cl.NCC1CCCCN1C(=O)Cc1cccc(Cl)c1 (centres undefined)	-19.94

Compound	Percent Effect [%]
Cc1cc(=O)c(C(=O)Nc2cccc(CCN3CCCC3)c2)c[nH]1	-5.108
CN1CCOC(CNCc2nc(-c3ccoc3)no2)C1 (centres undefined)	-1.201
COc1ccc(NC(=O)c2nc3ccccc3n(C)c2=O)cc1OC	120.1
O=C(CCn1nnc2ccccc2c1=O)N(CC1CCOC1)C1CC1 (centres undefined)	-7.506
Nc1nccc(N2C[C@@H](CN3CCCCC3)[C@@H](CO)C2)n1	106.5
CNC(=O)c1cc(-n2ccnc2-c2cnc(N(C)C)nc2)ccc1OC	-13
Cc1cccc(C)c1OC1CN(Cc2cnn(C)c2)C1	-10.44
O=C(c1cccc(NCCO)c1)N1CCOCC1	0.9463
COC(=O)c1cc(C(=O)N2CCCCCC2)n(-c2ccccc2)n1	-9.69
Cc1ccc(C(=O)N2CC[C@@H]3[C@H]2CCC(=O)N3CC2CC2)o1	4.088
COc1ccc(-c2cc(C3CCCCCN3S(=O)(=O)N(C)C)on2)cc1 (centres undefined)	-9.2
N#Cc1ccc(F)c(CN(CC(=O)N2CCCC2)CC2CCCO2)c1 (centres undefined)	-8.762
Nc1ccc(CC2CCCN(Cc3c[nH]cn3)C2)nn1 (centres undefined)	105.7
CCCc1cc(NC(=O)c2cc(N3CCNC3=O)c(F)cc2F)n[nH]1	-4.311
O=C(NC1CC1)c1cnc2n1CCCC2	4.998
Cc1ncccc1OC1(C(=O)NCCC2CCCN2C)CCNCC1 (centres undefined)	17.07
CSCCC(C)(O)CNC(=O)Nc1ccccc1C (centres undefined)	6.778
Cc1oc(C)c(C(=O)NCc2ccccn2)c1C	-10.25
Cn1cc(CNC(=O)C2CCCN(Cc3cccc(F)c3)C2)cn1 (centres undefined)	-5.601
Cc1noc(C2(C)CCCN(C(=O)C(C)C)C2)n1 (centres undefined)	123
O=C(c1ccno1)N1C[C@@H](F)[C@@H](OCc2nc3ccccc3o2)C1	6.473
CS(=O)(=O)c1ccc(NC(=O)CSC(F)(F)F)cn1	0.5317
O=C(NC1CC1)C1CCc2nnc(-c3cccnc3)n21 (centres undefined)	102.7
Cc1cc(C2CCCN2Cc2cc(=O)n(C)c(=O)n2C)on1 (centres undefined)	-9.858

Source: ChEMBL document CHEMBL3988442, “University of Dundee, Small-Polar-MMV Screening Library” (2021)
